Rows were chosen to be rich in hits. Some 0.64% of all compounds tested hit in one or more screens of this group.
BLM helicase inh – Bloom syndrome helicase (human) inhibition. P54132. recombinant BLM DNA unwinding, fluorescence dequenching. Potency, µM (doses to about 56.1 µM), for inactives: at the highest dose activity change, negative = inhibition, actives largely listed as inhibitors. actives 0.2% (n = 350,000). AID 2528;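 further: plate controls were vehicle for no effect and no enzyme for full effect; nearly all actives have a fitted effect of over 35% in size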
Target sequence (P54132 whole entry, looked up): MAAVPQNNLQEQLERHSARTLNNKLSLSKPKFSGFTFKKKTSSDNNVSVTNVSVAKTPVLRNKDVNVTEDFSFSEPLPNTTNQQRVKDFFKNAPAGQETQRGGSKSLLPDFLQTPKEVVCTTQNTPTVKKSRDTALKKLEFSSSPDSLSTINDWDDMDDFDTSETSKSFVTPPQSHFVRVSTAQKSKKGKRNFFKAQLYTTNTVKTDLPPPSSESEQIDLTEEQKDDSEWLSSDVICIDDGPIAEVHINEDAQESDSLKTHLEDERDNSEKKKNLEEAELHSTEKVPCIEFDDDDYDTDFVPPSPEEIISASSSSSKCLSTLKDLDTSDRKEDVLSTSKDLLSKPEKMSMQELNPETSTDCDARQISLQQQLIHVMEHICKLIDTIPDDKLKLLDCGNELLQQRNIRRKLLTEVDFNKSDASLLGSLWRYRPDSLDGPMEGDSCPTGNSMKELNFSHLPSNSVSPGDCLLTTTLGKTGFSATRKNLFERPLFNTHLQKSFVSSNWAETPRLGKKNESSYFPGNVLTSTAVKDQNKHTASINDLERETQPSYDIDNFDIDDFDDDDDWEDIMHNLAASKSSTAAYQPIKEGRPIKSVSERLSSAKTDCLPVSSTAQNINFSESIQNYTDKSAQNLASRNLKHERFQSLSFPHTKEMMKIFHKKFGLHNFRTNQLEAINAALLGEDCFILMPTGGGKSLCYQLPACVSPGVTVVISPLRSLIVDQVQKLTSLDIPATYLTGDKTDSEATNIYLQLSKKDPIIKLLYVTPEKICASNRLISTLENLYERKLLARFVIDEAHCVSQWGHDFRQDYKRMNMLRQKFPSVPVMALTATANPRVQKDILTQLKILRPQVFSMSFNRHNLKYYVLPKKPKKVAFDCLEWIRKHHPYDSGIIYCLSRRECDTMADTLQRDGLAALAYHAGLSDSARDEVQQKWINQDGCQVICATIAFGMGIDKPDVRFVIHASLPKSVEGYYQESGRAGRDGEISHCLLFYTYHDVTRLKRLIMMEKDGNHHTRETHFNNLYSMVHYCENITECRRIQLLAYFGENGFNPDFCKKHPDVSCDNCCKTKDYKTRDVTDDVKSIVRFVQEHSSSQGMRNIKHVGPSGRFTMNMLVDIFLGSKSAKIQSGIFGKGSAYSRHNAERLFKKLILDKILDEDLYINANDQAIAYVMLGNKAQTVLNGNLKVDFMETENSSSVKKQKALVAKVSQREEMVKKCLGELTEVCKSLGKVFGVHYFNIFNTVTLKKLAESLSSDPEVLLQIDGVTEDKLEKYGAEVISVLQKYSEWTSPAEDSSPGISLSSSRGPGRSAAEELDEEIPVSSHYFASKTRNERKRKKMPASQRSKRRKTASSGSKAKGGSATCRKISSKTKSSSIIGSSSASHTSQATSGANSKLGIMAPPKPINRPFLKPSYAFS
TRb-SRC2 inh – TRbeta-SRC2 interaction inhibition. P10828. Potency, µM (top dose mostly 106 µM), without a hit: at the top dose activity change, negative = inhibition, most hits filed as inhibitors. TRbeta-SRC2 peptide binding, fluorescence polarization; receptor liganded with 1 µM T3. actives 0.065% (n = 280,000). AID 1469;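 further: plate controls were bound peptide for no effect and peptide without receptor for full effect; nearly all actives have a fitted effect of over 50% in size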
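Fluorescence polarization of 20 nM Texas Red SRC2 peptide with 0.6 uM human TRb ligand-binding domain, in Tris buffer with 1uM T3 and 5% DMSO. Incubated 5 hr ambient; normalized to unbound and bound controls.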
TR SRC2 fluor cs – alters Texas Red total fluorescence, flagging assay interference. TRb/SRC2 Texas Red total fluorescence interference. Potency, µM (top dose mostly 106 µM), without a hit: top-dose fluorescence change, negative = quenching. actives 0.29% (n = 280,000). AID 1479; active means well fitted curve in either direction with a large enough effect; inconclusive means small, poorly fitted or top-dose-only effect
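Human TRb ligand-binding domain at 0.6 uM with 20 nM Texas Red SRC2 peptide in Tris buffer containing 1 uM T3 and 5% DMSO, incubated with compound 5 h at ambient temperature. Total fluorescence (555/632 nm) calculated as parallel + 2 × perpendicular.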
RECQ1 helicase – RECQ1 (human) helicase inhibition; P46063; RECQ1 DNA unwinding, red fluorescence kinetic read; Potency, µM (top dose mostly 57.3 µM), without a hit: at the top dose activity, negative = inhibition, most hits filed as inhibitors; actives 0.54% (n = 240,000); AID 2549;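 further: plate controls were vehicle for no effect and no enzyme for full effect; nearly all actives have a fitted effect of over 30% in size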
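RECQ1T1 50 nM; forked duplex (20 bp + 30-nt ss tails) 200 nM, ATP 2 mM final; pH 8.0, 2 mM MgCl2, 2.5 ug/ml poly(dI-dC); 15 min compound preincubation; discontinuous kinetic read over 2 h at RT.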
* hit, by the source's call; i = inactive; ? = inconclusive; / = not tested or not shown; ! = repeats disagree; [ ] = dose if it differs, or a comment. Unless noted, the call rests on the fitted dose curve; in most records, active means well fitted curve in the direction sought with a large enough effect; inconclusive means small, poorly fitted or top-dose-only effect, or another doubt; inactive means no such curve, though single readings can be large; an effect the other way counts as inactive or inconclusive. Unless noted, on the % scale 0 is the no-effect control and ±100 the full control effect; potency means the concentration at half of the fitted maximal effect.

SMILES	BLM helicase inh	TRb-SRC2 inh	TR SRC2 fluor cs	RECQ1 helicase
COC1=C(Nc2ccccc2)C(=O)c2ccccc2C1=O	-11%	1%	-6%	-2%
Cn1c(SCC(=O)Nc2nccs2)nnc1-c1ccc(S(=O)(=O)N2CCCC2)cc1	-1%	4%	3%	i
CCN(C(=O)CSc1nnc(-c2cc3occc3n2C)n1-c1ccccc1C)c1cccc(C)c1	-4%	3%	-7%	/
Cc1c(CNC(C)CCc2ccccc2)c(C(=O)O)c(C)n1Cc1ccc(F)cc1 (centres undefined)	3%	8%	-2%	/
CCNc1ncc2nc(-c3cc(F)cc(F)c3)c(=O)n(CCC#N)c2n1	5%	/	/	i
COc1ccc(CNC(=O)c2cc(-c3cccs3)nc3ccccc23)c(OC)c1	-9%	-10%	0.022µM*[quencher]	/
Cc1ccccc1NS(=O)(=O)c1ccc(Br)s1	-4%	-40%[53 µM]	112µM*[quencher]	/
CCc1nnc(NC(=O)CSc2sc3c(O)cc(=O)[nH]c3c2C#N)s1	18µM*	/	/	/
Cc1cc(C)c(C(=O)/C=C/c2cccc3ccccc23)c(=O)[nH]1	-7%	-6%	1%	-11%
CC1(C)C=C2C(=NN(c3ccccc3)C(N)=C2C#N)CO1	18µM*	/	/	/
COc1ccc(-n2nc3c(N4CCCC(C(=O)NCCc5ccc(C)cc5)C4)nnc(C)c3c2C)cc1 (centres undefined)	-1%	-7%	-1%	/
COc1ccc(NC(=O)CSC2=Nc3ccccc3C3=NC(CCC(=O)NC4CCCCC4)C(=O)N23)cc1Cl (centres undefined)	-1%	-6%	-1%	/
CCS(=O)(=O)c1ccc(O)c(Nc2cc(C)nc(SC)n2)c1	0%	-26%	0.1µM*[quencher]	/
CSc1nc(SCCO)c2sc3nc(-c4ccco4)c4c(c3c2n1)CC(C)(C)OC4	13µM*	10%	?	13µM*
CCC1CC=CC2C1C(=O)N(Cc1ccccc1)C2c1ccc(C(F)(F)F)cc1 (centres undefined)	-14%	-5%	0%	i
CCn1c(CSc2nccn2C)nc2cc(C(=O)O)ccc21	-4%	?	13µM*[fluorescent]	-10%
COc1ccc(NC(=O)NC(C)(C(F)(F)F)C(F)(F)F)cc1	-6%	0%	1%	0%
C=C[C@@H]1CN2CC[C@@H]1C[C@H]2[C@H](O)c1ccnc2ccc(OC)cc12	/	-4%	/	-4%
O=C(NCc1cccc(F)c1)C1CCN(C(=O)c2sccc2-n2cccc2)CC1	-2%	-6%	25µM*![quencher]	i
Cc1c(Cl)cccc1-n1nnc(-c2nc(-c3ccc4c(c3)OCO4)no2)c1C	1%	11%	-2%	/
Cc1ccc(-c2csc(N3N=C(c4ccccc4)/C(=C\c4ccc(N(C)C)cc4)C3=O)n2)cc1	-23%	?	40µM*[quencher]	-11%
COc1ccc(N2CCN(C(=O)Cn3cnc4sc(C)c(S(=O)(=O)N5CCCCC5)c4c3=O)CC2)cc1	-1%	-2%	-1%	/
CCN(C(=O)CSc1nnc(-c2cc3occc3n2C)n1-c1ccccc1C)c1ccccc1	-3%	-21%	79µM*[quencher]	/
COc1ccc(OCCOc2ccccc2[N+](=O)[O-])cc1	-7%	0%	-2%	-3%
O=C(OCC(=O)N1CCN(C(=O)c2ccco2)CC1)c1cc(-c2ccc(Cl)c(Cl)c2Cl)nc2ccccc12	-7%	1%	-4%	0%
SMILES	BLM helicase inh	TRb-SRC2 inh	TR SRC2 fluor cs	RECQ1 helicase
COc1cccc(NC(=O)CC(C)S(=O)(=O)c2ccc3c(c2)NC(=O)CO3)c1 (centres undefined)	1%	-11%	20µM*[quencher]	/
CCC(=O)/C=C1/Sc2ccccc2N1CC	7%	2%	-3%	i
Cc1c2oc3c(C)ccc(C(=O)NC4C(=O)NC(C(C)C)C(=O)N5CCCC5C(=O)N(C)CC(=O)N(C)C(C(C)C)C(=O)OC4C)c3nc-2c(C(=O)NC2C(=O)NC(C(C)C)C(=O)N3CCCC3C(=O)N(C)CC(=O)N(C)C(C(C)C)C(=O)OC2C)c(N)c1=O (centres undefined)	/	-4%	-1%	3.2µM*
CC(C=CC1=C(C)CCCC1(C)C)=CC=CC(C)=CC(=O)Nc1ccc(O)cc1	/	-3%[201 µM]	-2%[201 µM]	/
CCOC(=O)c1cnc2c(C)cc(C)cc2c1Nc1ccc(S(=O)(=O)Nc2ncccn2)cc1	-15%	-13%[53 µM]	35µM*[quencher]	0%
CC(CCc1ccco1)NC(=O)c1cccc2c1C(=O)N(C1CCCCC1)C2 (centres undefined)	-7%	-2%	4%	-4%
COc1ccc(-n2c(CNc3ccc(C)cc3)nnc2SCC(=O)Nc2nc(-c3ccccc3)cs2)cc1	-3%	6%	0%	i
CC(C)CCCCCCNC(=S)Nc1ccc(S(=O)(=O)N2CCOCC2)cc1	-4%	0%[53 µM]	-2%[53 µM]	40µM*
O=C(O)c1ccc(/C=N/N2CCN(Cc3ccc(Cl)cc3)CC2)cc1	-8%	-6%	0%	18%
CN(C)c1ccc2c(-c3ccccc3)c3ccc(=[N+](C)C)cc-3oc2c1	28µM*	0.1µM*	0.89µM*[fluorescent]	28µM*
CCC(=O)Nc1cc2c(cc1C(=O)c1ccccc1)OCCO2	-5%	?	28µM*[fluorescent]	-17%
COc1cc(OC)c(-c2c3cc(O)c(=O)cc-3oc3cc(O)c(O)cc23)cc1OC	-27%	?	40µM*[fluorescent]	10µM*
CC1(C)[C@@H](C=C(Cl)Cl)[C@@H]1C(=O)OCc1cccc(Oc2ccccc2)c1	/	-1%[201 µM]	0%[201 µM]	/
CN1CCN(c2ncnc3ccc(-c4ccccc4C(F)(F)F)cc23)CC1	8%	/	/	-3%
C/C=C\C=C/C(=O)Nc1cccc(C2=NOC3(C2)C[C@@H](C(N)=O)N(C(=O)/C=C/C=C\C)C3)c1 (some centres undefined)	10µM*	5%	-2%	22µM*
COc1cccc(N2CCN(C(=O)Cn3c(-c4cccs4)cc4ccccc43)CC2)c1	-3%	?	40µM*[quencher]	/
C[C@@H]1[C@H](C)CC[C@@]2(C(=O)O)CC[C@]3(C)C(=CC[C@H]4[C@@]5(C)CC[C@@H](O)C(C)(C)[C@@H]5CC[C@@]43C)[C@@H]12	1%[21.4 µM]	-6%[53 µM]	?	12%[25.9 µM]
CO[Si](OC)(OC)c1ccccc1	/	-4%[201 µM]	0%[201 µM]	/
Cc1ccc(C)c(-n2c3nc(=O)[nH]c(=O)c-3cc3cc([N+](=O)[O-])ccc32)c1	20µM*	11%	-1%	0%
CCc1cccc(C)c1NC(=O)Cn1c(=O)cc(C)c2c(C)nn(-c3cccc(F)c3)c21	-1%	-3%	-21%	/
CCCCOCCOCCO	/	-8%[201 µM]	-2%[201 µM]	/
CC[n+]1c(/C=C/Nc2ccccc2)sc2ccccc21	-1%	?	45µM*[fluorescent]	9%
Cc1ccc(Nc2nnc(-c3ccc(C)c(S(=O)(=O)N4CCOCC4)c3)c3ccccc23)c(C)c1	-8%	-12%	0.014µM*[quencher]	/
O=C(O)c1ccc(CO)o1	/	4%	-1%	-2%
CCn1c(=N)c(C(=O)NC2CCCCC2)cc2c(=O)n3cc(C)ccc3nc21	0%	-1%	-4%	/
CC(C)CC(=O)NC(=S)Nc1ccc(Cl)cn1	2%	-21%[53 µM]	4µM*[quencher]	-1%
Cc1cccc(/N=C/c2c(O)cc(C)oc2=O)n1	-3%	3%	7%	28µM*
CC(C)C[C@@H](CC(=O)N[C@H](CC(=O)N[C@@H]1CCCC[C@H]1C(=O)N[C@H](CC(=O)N[C@@H](CCC(=O)O)CC(=O)O)Cc1c[nH]c2ccccc12)C(C)C)NC(=O)[C@@H]1CCCC[C@H]1N	7.1µM*	-6%	0%	-7%
Cc1ccc2oc(C(=O)Nc3ccc(S(=O)(=O)Nc4nc(C)cc(C)n4)cc3)cc(=O)c2c1	-8%	-2%	32µM*[quencher]	/
CCSc1ncc(Cl)c(C(=O)Nc2nc3ccc(OC)cc3s2)n1	-5%	?	2.5µM*[quencher]	/

High-throughput results as filed in PubChem BioAssay.
